# According to the OligoGym collection:
# Target: C8orf86
# Experiment: pooled miR-30 sensor sort-seq; sequence = guide strand
# Settings: shRNA
# Also: reference of the scale not given here.
row,Sequence,sensor-assay potency score (higher = more potent)
1,TTGCTTCTAATCAACTCCTCAG,-0.327
2,ATTGCTTCTAATCAACTCCTCA,0.067
3,TTTCCTTCCCTTCTGTCCCAAA,-1.07
4,TTGTCTCTCTGTTCGCTGCTCA,0.291

# Target: C9orf100
# Experiment: as above
# Settings: shRNA
row,Sequence,sensor-assay potency score (higher = more potent)
1,TTGATGGTCAGGGCTGTTGGGA,-1.1
2,TTATAGAGCTCCAAGTGGCGGC,-0.479
3,TTCTTGGTAGCGCCGCTCGGTC,-1.6
4,TGAAGCCGTACAAACCTCCGGA,0.131
5,TCGGTCTCTAGCAGCTCCCGGG,-1.38
6,ATCTGGAGTAGCTTGGTCCAGG,-1.26
7,TTTCTTTAGCTGCTCCTGCAGG,-0.717
8,TATTTTTCTTTAGCTGCTCCTG,-0.997
9,TAAGCAGTAGCTTCTCATGAGG,-1.31
10,TCAGACTGTGGTACCAGCGTGA,0.191
11,AAATTGGTTATAGAGCTCCAAG,-1.5
12,TTGGTTATAGAGCTCCAAGTGG,-0.209

# Target: C9orf172
# Experiment: as above
# Settings: shRNA
row,Sequence,sensor-assay potency score (higher = more potent)
1,TTGGCCTCGACGAACTCGCAAA,-1.39
2,TACCTTCCGAAGTCCTCCGTGT,-0.162
3,TCTCGGACAGGGACAGTGCGGC,-0.804
4,TAGGTGTAGCAGCTGTGGCAGG,-0.976
5,TAGTAGGCGTCGAAGGTTGGGC,-0.683
6,TTGTCAGTGATGGTGATCTCGG,-1.12
7,TAGTAGGTGTAGCAGCTGTGGC,-1.29
8,TCATCAGGTCGTCCTCGTCGGC,-1.75
9,ATGATCATGCACATGAAGGGGC,0.238
10,TTGAACATGGTCTCGGTGCGCC,-0.301
11,TTGATGTCCTGGTACACGGTCG,-0.476
12,TATGAGTCGCTGGGCGTCGGGG,-1.22

# Target: C9orf30
# Experiment: as above
# Settings: shRNA
row,Sequence,sensor-assay potency score (higher = more potent)
1,TTATTGAGAACTTCCATTTTTA,-0.9
2,ATCACTTTTCTTACATTCCAGC,-1.2
3,TTAAATGAGGAAACAGGCCATT,-1.27
4,TTACAGGTTACTGACCGCCAAG,-1.66
5,TATTCTGACAGCTGAACACGAG,-0.517
6,TTGTTGATGGTGTTCTTCCTCA,-0.2
7,TTTTCTTACATTCCAGCACATA,-1.58
8,TTCAGAAGACTATAACAGCTTC,-0.358
9,TTATCCTGTGTTCCTCCTCTGC,-1.19
10,TATACTTTTCTACTAAAGCCAG,-0.895
11,TTTATTGAGAACTTCCATTTTT,-0.999
12,AGAACTTCCATTTTTATCCTGT,-0.0866
